Z-score and composite z-score data for 13 compounds are collected here from PubChem BioAssay.

The nature of assay [1]: HepG2 liver cancer cell viability effects, profiling panel, resazurin fluorescence, 24 h, PK04 Diversity Set (AID 1172). Note: test concentration not given here. The conditions noted are these: higher = more signal. (In general: Alamar Blue is a resazurin reagent that responds to reducing activity.)
Assay [2] in a line: basal S. cerevisiae growth modulation, no modifier, primary screen, OD600, strain BY4716, 24 h, basal condition (AID 1173). The note with it: OD600, 24 h, higher = more signal, called active from +8 up or from −8 down.
Assay [3] in a line: MM1S myeloma cell viability, profiling panel, resazurin fluorescence, basal, 24 h, PK04 Diversity Set (AID 1174). Note: test concentration not given here. The note with it: higher = more signal, called active from +8 up or from −8 down.
Assay [4] deals with Dihydroorotate dehydrogenase (quinone), mitochondrial (Plasmodium falciparum (isolate 3D7)) (UniProt Q08210). Nature of the assay: PfDHODH enzyme inhibitors, primary screen, biochemical, C-terminal His tag, absorbance 600 nm (AID 1175).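 Note: recombinant parasite enzyme with a five histidine tag at its C terminus; test concentration not given here.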 The conditions noted are these: DCIP absorbance 600 nm, higher = more signal, called active from +8 up or from −8 down.
Chain of Dihydroorotate dehydrogenase (quinone), mitochondrial (Plasmodium falciparum (isolate 3D7)) (Q08210 whole entry, looked up): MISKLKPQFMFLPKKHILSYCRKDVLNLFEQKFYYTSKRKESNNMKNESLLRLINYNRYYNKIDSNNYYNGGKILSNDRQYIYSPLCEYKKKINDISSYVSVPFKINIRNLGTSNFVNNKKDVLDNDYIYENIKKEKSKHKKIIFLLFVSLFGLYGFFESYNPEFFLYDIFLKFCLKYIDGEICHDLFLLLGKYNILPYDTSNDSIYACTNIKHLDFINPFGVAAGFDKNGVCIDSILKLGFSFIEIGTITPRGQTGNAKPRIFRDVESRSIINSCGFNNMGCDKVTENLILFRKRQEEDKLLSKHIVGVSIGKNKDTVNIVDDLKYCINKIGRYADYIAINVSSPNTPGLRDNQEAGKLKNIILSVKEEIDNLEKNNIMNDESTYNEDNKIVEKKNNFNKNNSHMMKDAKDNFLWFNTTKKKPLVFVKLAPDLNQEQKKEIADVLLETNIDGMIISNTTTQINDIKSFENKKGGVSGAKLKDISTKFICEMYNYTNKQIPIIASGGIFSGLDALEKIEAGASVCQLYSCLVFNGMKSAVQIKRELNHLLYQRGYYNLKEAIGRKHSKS
A short description of assay [5]: P. aeruginosa biofilm formation inhibitors, primary screen, strain PAO1, LB-PBS medium, absorbance 600 nm (AID 1176). Note: test concentration not given here. The note with it: P. aeruginosa PAO1 growth/biofilm, A600, 12 h; higher = more signal.
Assay [6] is described as follows: S. cerevisiae RM11-1a growth modifiers, primary screen, strain RM11-1a, OD600, basal, 24 h (AID 1177).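 Note: cultures grown under basal conditions with no added stressor; test concentration not given here.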 The conditions noted are these: OD600, 24 h, higher = more signal, called active from +8 up or from −8 down.
The nature of assay [7]: E. coli acrAB mutant growth effects, primary screen, E. coli filamentation inducers, strain DRC39, OD650, 24 h (AID 1178).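 Note: growth measured as culture turbidity by optical density at 650 nm; test concentration not given here.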 The note with it: higher = more signal, called active from +8 up or from −8 down.
A short description of assay [8]: E. coli acrAB mutant growth effects, primary screen, E. coli filamentation inducers, strain DRC39, OD650, 48 h (AID 1179).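 Note: screen aims at cell division blockers that make cells filament.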 The conditions noted are these: E. coli DRC39 delta-acrAB growth, higher = more signal, called active from +8 up or from −8 down.
Assay [9] in a line: RPMI8226 myeloma cell viability, profiling panel, resazurin fluorescence, basal, 24 h, PK04 Diversity Set (AID 1180).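 Note: RPMI8826 multiple myeloma cell line at 5000 cells per well; test concentration not given here.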 The note with it: higher = more signal.
Assay [10] has as its target E3 ubiquitin-protein ligase XIAP (Homo sapiens) (UniProt P98170). Nature of the assay: XIAP binders, primary screen, biophysical, small-molecule microarray, fluorescence 635 nm (AID 1181).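 Note: score merges 667 nm emission and signal to noise over triplicate slides.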 The note with it: small-molecule microarray binding, higher = more signal.

The source made the active and inactive calls. Unless noted, the rule behind the calls is not given here.

Chain of E3 ubiquitin-protein ligase XIAP (Homo sapiens) (P98170 whole entry, looked up): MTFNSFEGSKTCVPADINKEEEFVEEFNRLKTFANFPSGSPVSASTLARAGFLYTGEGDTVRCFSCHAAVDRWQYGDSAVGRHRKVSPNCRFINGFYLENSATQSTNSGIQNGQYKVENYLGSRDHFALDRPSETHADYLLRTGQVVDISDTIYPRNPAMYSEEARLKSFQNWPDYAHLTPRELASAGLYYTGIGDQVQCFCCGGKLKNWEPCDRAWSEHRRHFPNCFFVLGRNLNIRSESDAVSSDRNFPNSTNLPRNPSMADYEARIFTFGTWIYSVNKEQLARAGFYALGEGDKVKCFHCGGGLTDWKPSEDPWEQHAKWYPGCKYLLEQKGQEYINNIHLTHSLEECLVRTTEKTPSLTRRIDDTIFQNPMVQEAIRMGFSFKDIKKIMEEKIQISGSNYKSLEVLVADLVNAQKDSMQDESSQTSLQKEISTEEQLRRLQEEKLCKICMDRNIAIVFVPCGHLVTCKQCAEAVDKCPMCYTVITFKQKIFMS

For `[N-]=[N+]=NCc1ccccc1[C@@H]1OC(c2ccc(OCCCO)cc2)=N[C@]1(Cc1ccccc1)C(=O)NCCN1CCOCC1`, the z-score was -0.195 in [1]; -0.559 (inactive) in assay [2]; 0.162 (inactive) in assay [3]; -0.279 (inactive) in [5]; 1.89 (inactive) in assay [6]; 2.23 (inactive) in [7]. Moreover, the figures for the z-score in assay [8] and in assay [9] were 0.528 (inactive) and -0.0015, respectively. For the same compound, the composite z-score in [4] was 1.16 (inactive); in assay [10], -0.0125.
Consider `C=C(/C(=C/C[C@@H](OC(C)=O)c1ccc(OCCO)cc1)c1cc(C(=O)OC)ccc1OC)C(C)C`, for which the z-score in assay [1] is -0.459; in assay [2], -0.0855 (inactive); in [3], -0.53 (inactive); in assay [5], 0.437 (inactive); in assay [6], 0.492 (inactive); in [7] it was -0.0333 (inactive). For the same compound, the z-score in [8] is 0.0954 (inactive); in assay [9], -0.161. The values for the composite z-score in assay [4] and in assay [10] were -5.7 (inactive) and 0.0546, respectively.
With `O=C1OCC=C[C@H]2OC34C=CCN(c5ccc6ccccc6c5)C(=O)[C@H]3N(CCCCCO)C(=O)[C@@H]4[C@@H]12` (stereo not given in full), the z-score in [1] was -0.658; in assay [2] it was -0.459 (inactive); in assay [3] it was -0.818 (inactive); in assay [5], -0.634 (inactive); in assay [6] it was 0.176 (inactive); in assay [7] it was -1.19 (inactive). In addition, the z-score in [8] is -1.3 (inactive); in assay [9], -0.887. In addition, the composite z-score in assay [4] is 0.28 (inactive); in assay [10], -0.0286.
As for `COc1ccc(C(O)C2C=CC3C(=O)N(c4ccccc4)C(=O)C3N2Nc2ccccc2)cc1` (stereo not given), the z-score in assay [1] was -0.377; in assay [2], -2.39 (inactive); in assay [3], -0.582 (inactive); in assay [5], 0.571 (inactive); in assay [6] it was -0.0179 (inactive); in assay [7], -0.519 (inactive). Besides, the z-score in assay [8] is -0.43 (inactive); in assay [9] it was -0.841. Also, the composite z-score in assay [4] is 0.618 (inactive); in assay [10] it was 0.438.
For the compound `C=C(COC)/C(=C/C[C@H](OC(C)=O)c1cccc(OCCO)c1)c1cnc2ccccc2c1`, the z-score is -0.0054 in assay [1]; 1.02 (inactive) in [2]; -0.496 (inactive) in assay [3]; 0.0721 (inactive) in assay [5]; 1.56 (inactive) in [6]; -0.901 (inactive) in assay [7]. In addition, the z-score in assay [8] was -0.856 (inactive); in assay [9], -0.58. Besides, the composite z-score is -6.23 (inactive) in assay [4] and -0.0749 in assay [10].
Consider `CN(C)C(=O)[C@]1(CCS(=O)(=O)c2ccccc2)N=C(c2ccc(OCCCO)cc2)O[C@@H]1c1ccccc1`, for which the z-score is 1.4 in assay [1]; -0.265 (inactive) in assay [2]; -0.342 (inactive) in [3]; -0.484 (inactive) in assay [5]; -0.315 (inactive) in assay [6]; 0.582 (inactive) in assay [7]. Also, the z-score is -0.0986 (inactive) in assay [8] and -0.155 in assay [9]. The composite z-score in assay [4] is 0.524 (inactive); in assay [10], 0.0651.
On to `CN(C)C(=O)[C@@]1(CCC(=O)OC(C)(C)C)N=C(c2ccc(OCCCO)cc2)O[C@H]1c1ccccc1CN=[N+]=[N-]`, for which the z-score in [1] is 0.891; in assay [2], 0.481 (inactive); in assay [3], -1.19 (inactive); in assay [5], 0.317 (inactive); in assay [6] it was -0.0065 (inactive); in assay [7] it was 0.364 (inactive). Also, the z-score in assay [8] is 0.98 (inactive); in assay [9], 0.885. Besides, the composite z-score is -0.261 (inactive) in assay [4] and -0.0272 in assay [10].
On to `CC(C)C[C@@H]1NC(=O)[C@@]23C(=O)N[C@@H](Cc4ccccc4)C2[C@H](C)[C@@]2(C)O[C@H]2C3/C=C/C/C=C\CNC(=O)[C@@H](C)NC1=O` (stereo not given in full), for which the z-score was 0.833 in assay [1]; -0.68 (inactive) in [2]; 1.33 (inactive) in assay [3]; -0.131 (inactive) in assay [5]; -1.08 (inactive) in [6]; 1.65 (inactive) in assay [7]. Further, the values for the z-score in [8] and in assay [9] were 0.209 (inactive) and 1.01, respectively. In addition, the composite z-score in assay [4] was -0.401 (inactive); in assay [10], -0.116.
`O=C1NC(=O)C2C1C=CC(C(O)c1ccccn1)N2Nc1ccc(Cl)cc1Cl` (stereo not given): the z-score is -1.08 in assay [1]; -4.1 (inactive) in assay [2]; -0.837 (inactive) in assay [3]; 0.931 (inactive) in assay [5]; 0.351 (inactive) in assay [6]; -0.587 (inactive) in assay [7]. The z-score in [8] is -0.534 (inactive); in assay [9], -1.82. The composite z-score in [4] was -0.0894 (inactive); in assay [10], -0.131.
As for `COc1cc(NN2C(C(O)C3CCCCC3)C=CC3C(=O)N(c4ccccc4)C(=O)C32)cc(OC)c1OC` (stereo not given), the z-score is -1.64 in [1]; 1.2 (inactive) in [2]; -1.62 (inactive) in [3]; 0.698 (inactive) in [5]; 0.135 (inactive) in [6]; -0.0089 (inactive) in assay [7]. In addition, the z-score in assay [8] is -0.545 (inactive); in assay [9], -1.67. Further, the composite z-score in [4] is -0.0779 (inactive); in assay [10], 0.337.
As to `[N-]=[N+]=Nc1ccccc1[C@@H]1OC(c2ccc(OCCCO)cc2)=N[C@]1(Cc1ccccc1)C(=O)NCc1ccccc1`, the z-score in assay [1] was -0.421; in assay [2], 0.152 (inactive); in assay [3], -3.62 (inactive); in [5], 0.563 (inactive); in assay [6], 0.265 (inactive); in assay [7] it was -0.324 (inactive). The z-score was -0.441 (inactive) in assay [8] and -3.62 in assay [9]. The composite z-score was 0.613 (inactive) in assay [4] and 0.338 in assay [10].
In the case of `COc1cc(CO)cc(I)c1O[C@H]1C=C(C(=O)NCCO)C[C@@H](NCC2CCCCC2)[C@@H]1O`, the z-score in assay [1] is 0.361; in [2], -0.964 (inactive); in [3], -0.221 (inactive); in [5], -0.107 (inactive); in assay [6], -0.489 (inactive); in [7], 1.45 (inactive). Also, the values for the z-score in assay [8] and in [9] were 0.866 (inactive) and 0.428, respectively. The composite z-score is -0.257 (inactive) in assay [4] and 0.0831 in assay [10].
As to `O=C(NCC(O)CO)[C@@]1(CCS(=O)(=O)c2ccccc2)COC(c2ccc(OCCCO)cc2)=N1` (stereo not given in full), the z-score in assay [1] is 0.114; in [2], 0.452 (inactive); in assay [3], -0.169 (inactive); in assay [5] it was -0.043 (inactive); in assay [6] it was 1.29 (inactive); in assay [7] it was 0.243 (inactive). The z-score in assay [8] is -0.135 (inactive); in assay [9], -0.159. The composite z-score in assay [4] was 0.699 (inactive); in assay [10], -0.0332.
